Experimental data as given in the supplement of paper PMC11417369.
Over roughly 25,000 sequences, “ln(normalized median fluorescence intensity)” has its median near 7.1; the highest 2% begin near 10. What follows is part of a selection rich in the highest values, with near analogues and random picks from the rest.

Test system: PfSIP2 AP2 domain 1 (GST-tagged)
Assay: gcPBM binding intensity (ln(normalized median fluorescence intensity)); higher = stronger DNA binding
In short: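 Binding intensity is defined as the maximum Masliner-normalised natural-log median intensity across replicate spots for either probe orientation. It was measured on an Agilent 4 × 180k array of primer-extended double-stranded 36-bp intergenic genomic probes and negative controls, to which GST-tagged P. falciparum DNA-binding domains made in E. coli were applied for 1 h in 1× PBS with 1% milk, 0.2 mg/ml BSA, 0.5% salmon testes DNA and 0.03% Triton X-100. Detection was by Alexa488 anti-GST antibody and scanning at 488 nm.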

| Sequence | gcPBM binding intensity (ln) |
| --- | --- |
| CATATTTACTATCACACACACGATATATATAAATAT [CACACA_site1241] | 7.25 |
| TTTTATTTTCGATGATGTACATTAAATTATACAGTA [XGTACX_site6053] | 7.01 |
| TTATTTATTTATTCATGTACGTGTATTTTTTAAAAA [XGTACX_site7915] | 7.28 |
| CGCGCCCAGAAACACACACACACACCGATATATATA [CACACA_site5250] | 7.62 |
| TAAGAAATAAATAGTACACACATAGACACCCACCCA [CACACA_site8429] | 7.39 |
| AAAATAAAAAAAATAAATAAAAAAAATAATAATAAA [CACACA_negctrl_site563] | 6.55 |
| AAAAAAAAAAAAGAAACACACACATTTGTATATAAT [CACACA_site8648] | 6.93 |
| TAATGATAAATACATACACACAAAAAATGATATATA [CACACA_site7258] | 6.86 |
| TTATAAAAAATTTTAGTGCATATATGATTTATATAT [GTGCAC_site9831] | 8.21 |
| ATAATGTAAAAGTAAACACACACATATATATATACA [CACACA_site8793] | 7.06 |
| AAGAGGATACACAATGTGCACTTTTTTTTTTTTTTT [GTGCAC_site9415] | 10.5 |
| CAAAAGGATATGCACACACACACACGGATATTTATA [CACACA_site7099] | 7.41 |
| CCATTAAGACACATTGCACACGTGCACCCATAGAAA [CACACA_site4388] | 12.4 |
| TACAATTCGTAATACACACACATATAAATAAATATT [CACACA_site7720] | 7.28 |
| TTTATTAATAATTATACACACATATAAAATGAATAA [CACACA_site1359] | 7.01 |
| ATTTATATGCACCATTGTACGTTTTATAAAGTTTGG [XGTACX_site3755] | 10.7 |
| ATATATATTATATGCACACTAATAAGACTATTTAAA [CACACA_site3554] | 9.68 |
| GAAAAATTTAATTATTGTACGTTTCATCTATATTTA [XGTACX_site414] | 6.91 |
| TCAAAAGAATAATTGGTGCAAATTATATAATATAAT [GTGCAC_site9804] | 10.2 |
| ACGACATATGGATGATGTACTATCTTTATTATACAT [XGTACX_site6857] | 6.89 |
| AAATGAACAAGTGGCACACACACATTCTAACTAATT [CACACA_site3203] | 6.93 |
| AATATTTTTCAATTTCATGTGCATTCATTGAAGTTA [CACACA_negctrl_site1232] | 7.34 |
| AATAGAACAAATAAAACACACACATATATATATATA [CACACA_site8893] | 9.42 |

| Sequence | gcPBM binding intensity (ln) |
| --- | --- |
| AAACAATTTGGGTGTACACATGATACGTTCGATGAG [CACACA_site5160] | 7.18 |
| TGATATTATATTGTGATGCACTTTAAAAATATAAAG [GTGCAC_site9509] | 10.3 |
| TAAAATATTATAAAATGTACAAAACATATAAATATA [XGTACX_site5315] | 6.8 |
| ACATATATATATTTATATATATATATATATATGTGA [CACACA_negctrl_site613] | 7.44 |
| TGTGCACGCATATACACACACAAATACAATGATAAA [CACACA_site6656] | 10.6 |
| AGCACACGCAGACACACACACACACGCACACGCACA [CACACA_site6306] | 8.43 |
| ATATTTATAAATTGCACACAAATAATAACATTATAT [CACACA_site5322] | 7.13 |
| GTTGTGTAATTCGTAACACACATAAAATATATATAA [CACACA_site6059] | 6.97 |
| ATATCAAATAATTTAGTGCACTTTTTTTTTTCTTTT [GTGCAC_site9629] | 10.4 |
| TATATATATATACATTGTACATTATTGATTATAACA [XGTACX_site1678] | 9.52 |
| TTCCTGTTAATTACAACACACAATTTTTATTTTATG [CACACA_site779] | 7.16 |
| CACCAATTCATATGCACACACATCTGCATATTATAT [CACACA_site1773] | 7.43 |
| TGTGCATAAATTTATGCACACATAAAAAAAAAAAAA [CACACA_site8954] | 9.95 |
| GGAGCACCCAGACACACACACACATATATATATATA [CACACA_site336] | 9.19 |
| TGTGCACATAATTAGTGTACATTTTTTATTTAGACA [XGTACX_site317] | 10.9 |
| TATTTTTTATATTTATTTATTTAAAGGAGCTTTTCT [GTGCAC_negctrl_site293] | 6.67 |
| ACTTTAACCTGAACGGTGCATAAAATTTTGGCATTA | 10.8 |
| ATGTCATAAATGTACGCACACATACATAAACATATA [CACACA_site4530] | 7.33 |
| TTTGAGTGCACATACACACAGACATACATTTAAATA [CACACA_site3403] | 11.9 |
| TATATACACATTTTTATACACACTTGTTTTATAAAA [CACACA_site8139] | 7.16 |
| TTATTTTATTTAGGGTGTACCCAATTTTTCCATATG [XGTACX_site4957] | 6.78 |
| AATAAATAGATATATACACACATATATGTGTACATA [CACACA_site7476] | 7.06 |
| GTATATGAGAAAAAAAGTACATGCACAAAATGTATA [XGTACX_site6441] | 7.42 |
